# In PubChem BioAssay:
# Inconclusive results are not listed. Active and inactive are the calls of the source. Unless noted, the limit is not given here; nearly all actives have AC50 up to about 26 µM.
# Tests used:
# [1] = viability loss in pontine glioma line – cell-based, SU-DIPG-XVII, MIPE5.0, CellTiter-Glo, qHTS, dose response (AID 1347060); settings: CellTiter-Glo ATP luminescence;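 as to AC50: cells exposed to compound for 48 hours before viability readout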
# [2] = viability loss in pontine glioma line – cell-based, SU-DIPG-XXV, MIPE5.0, CellTiter-Glo, qHTS, dose response (AID 1347065); settings: CellTiter-Glo ATP luminescence;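 also: cells exposed to compound for 48 hours before ATP readout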
# [3] = growth inhibition of DIPG cells – cell-based, MIPE5.0 library, qHTS (AID 1347068; cut-off not given, nearly all actives have IC50 up to about 30 µM;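 as to IC50: cells exposed to compound for 48 hours before viability readout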); settings: SU-DIPG-XXV viability
# [4] = JHH-DIPG-1 glioma cell viability, MIPE5.0 library, CellTiter-Glo luminescence, qHTS (AID 1347067); settings: JHH-DIPG-1 glioma viability, CellTiter-Glo ATP luminescence;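 also: cells exposed to compound for 48 hours before readout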
# [5] = viability loss with induced miR-34 in A549 – imaging, A549 dox-inducible miR-34, nuclei and caspase counts, primary screen (AID 1347080;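 active = compounds whose cell count with miR-34 switched on is under 0.7 times the count with it off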); settings: A549 miR-34 inducible, Hoechst nuclei count, 48 h
# [6] = MELAS cybrid and Rieske KO viability enhancers – cell-based, MELAS cybrids, Rieske KO mouse fibroblasts, CellTiter-Glo, primary screen (AID 1508586;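 active = mean z-score across replicates of 1.96 or higher in either the MELAS or the Rieske mutant cell line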;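 also: z relative to plate mean and SD of compound and empty wells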); settings: low glucose
# [7] = growth inhibition, single agent or in combination, cell-based, chromothripsis tumors, cisplatin or BGB combos (AID 1671449; in the data active = inhibition above about 80%;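 also: cells exposed for 96 hours; 0% = vehicle DMSO and 100% = killing by high DMSO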); settings: LFS_MB_P medulloblastoma cells
# [8] = growth inhibition, single agent and combos, cell-based, chromothripsis tumors, cisplatin or BGB combos (AID 1671450; in the data active = inhibition above about 80%;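 also: cells exposed to compound for four days; 0% = vehicle DMSO and 100% = cell killing by high DMSO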); settings: HDN33 neuroblastoma cells, stronger effect = higher value
# [9] = growth inhibition, single agents and combos, ICB984, cell-based, cisplatin or BGB combos, synergistic combos for chromothripsis tumors (AID 1671451; call rule not given here;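 also: cells exposed for 96 hours before readout; 0% = vehicle DMSO and 100% = killing by high DMSO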); settings: ICB984 medulloblastoma cells, drug combinations, stronger effect = higher value
# [10] = growth inhibition, single agents and combos, HTB85, cell-based, BGB or cisplatin IC20 combos, synergistic combos for chromothripsis tumors (AID 1671453; in the data active = inhibition above about 80%;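 also: cells exposed for 96 hours before readout; 0% = vehicle DMSO and 100% = high DMSO killing control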); settings: HTB85 osteosarcoma cells, drug combinations, stronger effect = higher value
# [11] = growth inhibition, MDA-MB-436, cell-based, BGB or cisplatin combos, synergistic combos for chromothripsis tumors (AID 1671458; call rule not given here;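 also: cells exposed for 96 hours; 0% = vehicle DMSO and 100% = killing by high DMSO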); settings: MDA-MB-436 breast carcinoma growth inhibition, drug combinations, stronger effect = higher value
# [12] = BT084 cell growth, single and combined drugs, ICGC_MB145, cisplatin and BGB IC40 combos (AID 1671461; in the data active = inhibition above about 80%;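 also: cells exposed to drugs for 96 hours; 0% = vehicle DMSO and 100% = high DMSO full killing control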); settings: BT084 medulloblastoma cells, drug combinations, stronger effect = higher value
# [13] = RCMB18 cell growth, single agent and combined, cisplatin and BGB IC40 combos (AID 1671462; in the data active = inhibition above about 80%;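 also: cells exposed to compound for four days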); settings: RCMB18 medulloblastoma cells, stronger effect = higher value
# [14] = CRL1545 cell growth, single agent and combined, cisplatin and BGB IC20 combos (AID 1671464; in the data active = inhibition above about 80%;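 also: cells exposed to compound for 96 hours before readout; 0% = vehicle DMSO and 100% = high DMSO killing control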); settings: CRL1545 osteosarcoma cells, stronger effect = higher value
# [15] = measured here: with BGB IC20 combination, at 0.5 µM
# [16] = measured here: with cisplatin IC20 combination, at 0.5 µM
structure (smiles),measurement,setting,value
CCNCCS(=O)(=O)NC[C@@]1(c2ccccc2)SC(NC(=O)C(C)(C)C)=NN1C(=O)C(C)(C)C,AC50,[1],0.00742 µM (active)
same,AC50,[2],0.00468 µM (active)
same,IC50,[3],0.00296 µM (active)
COc1ccc(CNc2nc(N(CCO)CCO)nc3c2ncn3C(C)C)cc1,AC50,[1],7.42 µM (active)
same,AC50,[2],10.5 µM (active)
same,AC50,[4],5.25 µM (active)
same,IC50,[3],11.8 µM (active)
Cc1cc(OCc2nnc(SC3CCCC3)n2-c2cccnc2)ccc1-c1ccc(S(C)(=O)=O)cc1,AC50,[1],8.33 µM (active)
same,AC50,[2],8.33 µM (active)
same,AC50,[4],2.09 µM (active)
same,outcome,[3],inactive
same,fold change,"[5]; stronger effect = lower value, cell number ratio, induced over uninduced",0.88 (inactive)
same,fold change,[5]; measured here: relative caspase fold change +Dox/-Dox,0.499
same,cell count,"[5]; measured here: total cells with miR-34 induction, stronger effect = lower value",1100
same,cell count,[5]; measured here: total cells without miR-34 induction,1250
same,z-score,"[6]; MELAS cybrid survival, CellTiter-Glo 48 h, stronger effect = higher value",0.698 (inactive)
same,z-score,"[6]; Rieske KO mouse fibroblast survival, CellTiter-Glo 72 h",-0.0239
Cn1cc(-c2ccc(F)c(C(F)(F)F)c2)nc1C1CCN(c2ncnc3[nH]ncc23)CC1,outcome,[1],inactive
same,outcome,[2],inactive
same,outcome,[3],inactive
NC(=O)C1=C(O)[C@@]2(O)C(=O)C3=C(O)c4c(O)cccc4C[C@H]3C[C@H]2CC1=O,AC50,[1],18.6 µM (active)
same,AC50,[4],14.8 µM (active)
same,outcome,[3],inactive
CN[C@@H]1CN(c2ccc3c(=O)c(C(=O)O)cn(-c4nccs4)c3n2)C[C@H]1OC,AC50,[1],0.91 µM (active)
same,AC50,[2],5.74 µM (active)
same,AC50,[4],9.1 µM (active)
same,inhibition,"[7]; at 0.5 µM, stronger effect = higher value",-19.9% (inactive)
same,inhibition,"[7]; measured here: combination with BGB IC20, at 0.005 µM",-32.1%
same,inhibition,"[7]; measured here: combination with BGB IC40, at 0.005 µM",-41.7%
same,inhibition,"[7]; measured here: combination with BGB IC40, at 0.05 µM",-39.5%
same,inhibition,"[7]; measured here: combination with cisplatin, at 0.5 µM, stronger effect = higher value",-37.3%
same,inhibition,"[7]; measured here: combination with cisplatin, at 5 µM, stronger effect = higher value",59.3%
same,inhibition,"[8]; BGB combo, at 5 µM",99.1%
same,inhibition,[8]; at 0.5 µM,57% (inactive)
same,inhibition,"[8]; cisplatin combo, at 5 µM",99.4%
same,inhibition,[8]; [15],48.4%
same,inhibition,[8]; [16],56.4%
same,inhibition,"[8]; single agent, at 5 µM",99.6%
same,inhibition,"[9]; BGB IC20 combo, at 0.005 µM",19.2%
same,inhibition,"[9]; BGB IC40 combo, at 0.005 µM",-11.4%
same,inhibition,"[9]; BGB IC40 combo, at 0.05 µM",100%
same,inhibition,[9]; at 0.5 µM,-34.8% (inactive)
same,inhibition,"[9]; cisplatin combo, at 0.05 µM",100%
same,inhibition,"[9]; cisplatin combo, at 0.5 µM",-31.3%
same,inhibition,"[9]; cisplatin combo, at 5 µM",-34.3%
same,inhibition,"[9]; measured here: 5 uM single agent, at 5 µM",-6.89%
same,inhibition,[10]; at 0.5 µM,51.4% (inactive)
same,inhibition,"[10]; measured here: with BGB IC20, at 0.5 µM",49.9%
same,inhibition,"[10]; measured here: with BGB IC20, at 5 µM",99.2%
same,inhibition,"[10]; measured here: with cisplatin IC20, at 0.5 µM",42.9%
same,inhibition,"[10]; measured here: with cisplatin IC20, at 5 µM",99.3%
same,inhibition,"[10]; single agent, at 5 µM",99.2%
same,inhibition,[11]; at 0.5 µM,25.6% (inactive)
same,inhibition,"[11]; measured here: BGB combination, at 0.5 µM",14%
same,inhibition,"[11]; measured here: BGB combination, at 5 µM",70.2%
same,inhibition,"[11]; measured here: cisplatin combination, at 0.5 µM",8.1%
same,inhibition,"[11]; measured here: cisplatin combination, at 5 µM",85.8%
same,inhibition,[12]; at 0.5 µM,-20% (inactive)
same,inhibition,"[12]; cisplatin combination, at 0.5 µM",-18.3%
same,inhibition,"[12]; cisplatin combination, at 5 µM",37.6%
same,inhibition,"[12]; measured here: BGB IC40 combination 0.05 uM, at 0.05 µM",-77.9%
same,inhibition,"[12]; single agent, at 5 µM",101%
same,inhibition,[13]; at 0.5 µM,-5.3% (inactive)
same,inhibition,"[13]; cisplatin combo, at 5 µM",84.6%
same,inhibition,"[13]; measured here: BGB IC40 combination, at 0.05 µM",-18.9%
same,inhibition,"[13]; measured here: combination with cisplatin, at 0.5 µM",32.1%
same,inhibition,"[13]; single agent, at 5 µM",87.5%
same,inhibition,[14]; at 0.5 µM,17.4% (inactive)
same,inhibition,[14]; [15],16.9%
same,inhibition,[14]; [16],16.4%
same,inhibition,"[14]; single agent, at 0.05 µM",9.09%
same,inhibition,"[14]; single agent, at 5 µM",99.7%
